We go through 19 compounds from PubChem BioAssay (NCATS).

The target of test [1] is Rap guanine nucleotide exchange factor 3 (Homo sapiens) (UniProt O95398). Nature of the test: Confirmatory qHTS for antagonist of cAMP-regulated guanine nucleotide exchange factor 3 (EPAC1) (AID 1645880). Note: nearly all actives have a fitted effect of over 55% in size. Note: potency is the fitted concentration of half-maximal effect. The procedure, abridged: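 Nucleotide exchange uses 100 nM EPAC1, 250 nM RAP1B-BODIPY-GDP and 50 uM GDP, with compounds in a concentration-titration series. After 5 min at room temperature, fluorescence (480 nm ex/540 nm em) is read every 5 min for 30 min. Data are normalized to control ATA and DMSO.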
Sequence of Rap guanine nucleotide exchange factor 3 (Homo sapiens) (O95398 whole entry, looked up): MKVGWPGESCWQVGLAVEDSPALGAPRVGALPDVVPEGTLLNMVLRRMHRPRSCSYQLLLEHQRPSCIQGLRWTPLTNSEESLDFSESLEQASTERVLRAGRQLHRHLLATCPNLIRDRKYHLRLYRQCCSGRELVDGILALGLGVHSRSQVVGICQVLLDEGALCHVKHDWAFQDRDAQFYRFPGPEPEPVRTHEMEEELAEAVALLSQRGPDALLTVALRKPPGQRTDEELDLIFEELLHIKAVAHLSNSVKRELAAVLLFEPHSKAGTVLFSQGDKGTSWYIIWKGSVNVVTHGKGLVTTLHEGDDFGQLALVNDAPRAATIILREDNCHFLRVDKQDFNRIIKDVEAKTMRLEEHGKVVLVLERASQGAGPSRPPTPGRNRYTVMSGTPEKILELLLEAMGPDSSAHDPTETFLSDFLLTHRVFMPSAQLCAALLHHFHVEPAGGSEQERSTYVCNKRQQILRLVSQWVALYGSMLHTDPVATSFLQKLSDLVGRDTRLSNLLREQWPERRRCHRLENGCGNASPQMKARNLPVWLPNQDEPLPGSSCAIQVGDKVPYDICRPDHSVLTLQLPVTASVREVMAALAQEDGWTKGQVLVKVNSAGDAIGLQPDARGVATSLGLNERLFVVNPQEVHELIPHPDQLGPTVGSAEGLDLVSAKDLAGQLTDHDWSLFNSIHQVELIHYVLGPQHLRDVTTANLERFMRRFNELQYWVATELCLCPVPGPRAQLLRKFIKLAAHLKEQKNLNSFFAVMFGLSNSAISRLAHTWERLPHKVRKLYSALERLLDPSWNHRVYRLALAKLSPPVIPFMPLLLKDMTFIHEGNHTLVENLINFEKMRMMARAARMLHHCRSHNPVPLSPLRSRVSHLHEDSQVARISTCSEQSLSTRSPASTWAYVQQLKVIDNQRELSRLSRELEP

The target is the same in test [2]. Nature of the test: Confirmatory qHTS for agonist of cAMP-regulated guanine nucleotide exchange factor 3 (EPAC1) (AID 1645881).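 For activation: EPAC1 catalysed release of BODIPY-GDP from Rap1B seen as fluorescence loss; 100% = effect of cAMP agonist control.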 Note: nearly all actives have a fitted effect of over 75% in size. Note: potency is the fitted concentration of half-maximal effect. A general note: Quantitative high-throughput screening tests each substance at several concentrations.
Test [3] addresses Rap guanine nucleotide exchange factor 4 (Homo sapiens) (UniProt Q8WZA2). Nature of the test: Confirmatory qHTS for agonist of cAMP-regulated guanine nucleotide exchange factor 4 (EPAC2) (AID 1645884).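 Note: nucleotide exchange releases bodipy-GDP from Rap1 and this lowers its fluorescence; % is set by controls: 0 for no effect and ±100 for the full control effect; nearly all actives have a fitted effect of over 65% in size.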
For test [4] the target is unchanged. Nature of the test: Confirmatory qHTS for antagonist of cAMP-regulated guanine nucleotide exchange factor 4 (EPAC2) (AID 1645885). For activity change, negative = inhibition: % is set by controls: 0 for no effect and ±100 for the full control effect. Note: nearly all actives have a fitted effect of over 25% in size. Note: potency is the fitted concentration of half-maximal effect.
Test [5] addresses Rap guanine nucleotide exchange factor 3 (Homo sapiens) (UniProt O95398). Nature of the test: Counterscreen qHTS for antagonist of cAMP-regulated guanine nucleotide exchange factor 3 (EPAC1) (AID 1645888).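 Note: fluorescence loss as bound BODIPY-GDP is released from Rap1B; % of control where 0% means no effect.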 The procedure, abridged:
(§1)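 Rap1B–BODIPY-GDP (250 nM) with 50 uM GDP; compounds pin-transferred to 9.74 nM–152 uM final (activator) or from 7.32 nM upwards (inhibitor). Fluorescence Ex/Em 480/540 nm read at 5 and 30 min, then after adding cAMP or buffer, at room temperature.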

The target is the same in test [6]. Briefly: Counterscreen qHTS for agonist of cAMP-regulated guanine nucleotide exchange factor 3 (EPAC1) (AID 1645889). For activation: % of control where 0% means no effect. Note: nearly all actives have a fitted effect of over 40% in size. Note: potency is the fitted concentration of half-maximal effect. The procedure, abridged:
as §1
Background: A counterscreen serves to expose hits that act by an unwanted route or on another target.

Molecules are shown by their SMILES. Several values for one entry are separate records, joined by “and”; a condition that tells them apart may be missing. Equal entries are not always repeated. Records with an inconclusive call do not appear. The source holds several records for some structures; these can differ, active in one and inactive in another. Activity calls are given as the source filed them. Calls come from the whole dose curve; as a rule, active = well fitted curve in the direction sought with a large enough effect; inconclusive = small, poorly fitted or top-dose-only effect, or another doubt; inactive = no such curve, though single readings can be large; an effect the other way counts as inactive or inconclusive.

Sequence of Rap guanine nucleotide exchange factor 4 (Homo sapiens) (Q8WZA2 whole entry, looked up): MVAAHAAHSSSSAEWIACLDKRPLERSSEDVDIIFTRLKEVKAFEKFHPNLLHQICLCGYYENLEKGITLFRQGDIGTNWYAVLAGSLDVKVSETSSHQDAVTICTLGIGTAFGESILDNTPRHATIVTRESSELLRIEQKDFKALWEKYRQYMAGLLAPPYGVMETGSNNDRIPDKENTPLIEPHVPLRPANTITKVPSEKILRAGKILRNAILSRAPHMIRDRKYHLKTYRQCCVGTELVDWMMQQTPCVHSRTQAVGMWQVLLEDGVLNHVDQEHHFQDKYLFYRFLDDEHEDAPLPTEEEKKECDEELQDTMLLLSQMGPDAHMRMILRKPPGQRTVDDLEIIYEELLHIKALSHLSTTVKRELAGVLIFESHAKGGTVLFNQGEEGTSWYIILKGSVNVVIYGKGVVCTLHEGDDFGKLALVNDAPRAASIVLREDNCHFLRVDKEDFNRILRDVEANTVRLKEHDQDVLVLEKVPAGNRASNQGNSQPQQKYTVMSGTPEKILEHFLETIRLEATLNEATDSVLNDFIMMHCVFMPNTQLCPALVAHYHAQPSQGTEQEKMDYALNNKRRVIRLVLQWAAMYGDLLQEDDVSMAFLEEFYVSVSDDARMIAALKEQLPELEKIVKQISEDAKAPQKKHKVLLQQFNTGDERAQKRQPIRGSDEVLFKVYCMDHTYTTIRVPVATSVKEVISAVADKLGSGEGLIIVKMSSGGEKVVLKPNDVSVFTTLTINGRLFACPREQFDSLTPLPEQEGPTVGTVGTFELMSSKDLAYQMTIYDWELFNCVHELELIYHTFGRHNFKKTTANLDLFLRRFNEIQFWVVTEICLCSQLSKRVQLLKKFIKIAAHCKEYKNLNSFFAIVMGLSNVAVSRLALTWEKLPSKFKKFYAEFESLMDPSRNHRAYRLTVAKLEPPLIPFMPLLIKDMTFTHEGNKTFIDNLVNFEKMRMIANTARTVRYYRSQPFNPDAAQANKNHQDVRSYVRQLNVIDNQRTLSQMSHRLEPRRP

Turning to `CCCC1CC(c2csc(N)n2)CCO1` (centres undefined), the Potency result in test [1], in test [2], in test [3], in test [4], in test [5] and in test [6] was “inactive” each time.
For the compound `NN=C1c2ccccc2C(=O)C1C(=O)C(c1ccccc1)c1ccccc1` (centres undefined), the Potency in test [1] is 42.6 µM (active). The Potency entry in test [2], in test [3], in test [4], in test [5] and in test [6] was “inactive” throughout.
Regarding `CCO/C(C)=N/Oc1cc(OC)cc(OC)c1`, the Potency entry in test [1], in test [2], in test [3], in test [5] and in test [6] was “inactive” each time. Further, in test [4], the Potency was 23.9 µM (active).
In the case of `COc1cc(CC(=O)Nc2ccccc2N2CCCCC2)cc(OC)c1OC`, the Potency result in test [1], in test [2], in test [3], in test [4], in test [5] and in test [6] was “inactive” throughout.
In the case of `CCCNC(=O)C1CCN(S(=O)(=O)c2ccc3[nH]c(=O)ccc3c2)CC1`, the Potency result in test [1], in test [2], in test [3], in test [4], in test [5] and in test [6] was “inactive” in each case.
On to `O=C(OCc1c(-c2ccccc2)ncc2ccccc12)c1ccccc1C(F)(F)F`, for which the Potency entry in test [1], in test [2], in test [3], in test [4], in test [5] and in test [6] was “inactive” in each case.
Turning to `CC(=O)N1CCc2cc(Br)cc(S(=O)(=O)NCCCN(C)Cc3ccccc3)c21`, the Potency result in test [1], in test [2], in test [3], in test [5] and in test [6] was “inactive” in each case. In addition, the Potency in test [4] was 23.9 µM (active).
As to `COc1cc(/C=N/NC(=O)c2ccc3c(c2)OCCO3)cc(Br)c1O`, the Potency in test [1] was 42.6 µM (active). Further, the Potency result in test [2], in test [3], in test [4], in test [5] and in test [6] was “inactive” in each case.
On to `CC(C)(C)c1ccc(C(CC(=O)O)NC(=O)CSc2ccccc2)cc1` (centres undefined), for which the Potency entry in test [1], in test [2], in test [3], in test [4], in test [5] and in test [6] was “inactive” in each case.
Consider `CC1S/C(=N/N=C2CCC(C(C)(C)C)CC2)NC1=O` (centres undefined), for which the Potency entry in test [1], in test [2] and in test [4] was “inactive” in each case. The activation is -7.78% [at 17.1 µM, percent relative to cAMP agonist control] (inactive) in test [3] and 18.6% [at 30.8 µM] (inactive) in test [6]. Further, the activity change, negative = inhibition in test [5] is 2.96% [at 30.8 µM] (inactive).
With `CCN1C(=O)/C(=C/C=C2/SCCN2C)SC1=S`, the Potency entry in test [1] and in test [4] was “inactive” each time. The Potency in test [2] was 79.4 µM (active); in test [6], 11.2 µM (active). For the same compound, the activation in test [3] was 20% [at 17.1 µM, percent relative to cAMP agonist control] (inactive). For the same compound, the activity change, negative = inhibition in test [5] is 0.532% [at 30.8 µM] (inactive).
For the compound `CN(C)c1ccc(/C=C/c2nc3ccccc3c(=O)n2-c2ccc(C(=O)O)cc2)cc1`, the Potency is 75.7 µM (active) in test [1], 67.5 µM (active) in test [4] and 39.8 µM (active) in test [6]. For the same compound, the Potency result in test [2], in test [3] and in test [5] was “inactive” in each case.
Turning to `CCCCN(C(=O)CSCC(=O)Nc1ccc(C)cc1)c1c(N)n(CCCC)c(=O)[nH]c1=O`, the Potency entry in test [1], in test [2] and in test [4] was “inactive” each time. Moreover, the activation in test [3] is 4% [at 17.1 µM, percent relative to cAMP agonist control] (inactive); in test [6], 6.23% [at 30.8 µM] (inactive). Also, the activity change, negative = inhibition in test [5] was -21.2% [at 30.8 µM] (inactive).
`O=C(CN(c1ccc(Cl)c(C(F)(F)F)c1)S(=O)(=O)c1ccccc1)N1CCc2ccccc2C1`: the Potency entry in test [1], in test [2], in test [3], in test [4], in test [5] and in test [6] was “inactive” throughout.
`CCOc1cc(-c2nnc(NC(=O)C3=COCCO3)o2)cc(OCC)c1OCC`: the Potency entry in test [1], in test [2] and in test [4] was “inactive” throughout. The activation in test [3] was -6.21% [at 17.1 µM, percent relative to cAMP agonist control] (inactive); in test [6] it was 5.03% [at 30.8 µM] (inactive). In addition, in test [5], the activity change, negative = inhibition is 3.19% [at 30.8 µM] (inactive).
Take `COc1ccc(C2c3c(-c4ccccc4O)n[nH]c3C(=O)N2Cc2ccco2)cc1` (centres undefined): the Potency result in test [1], in test [2], in test [3], in test [5] and in test [6] was “inactive” in each case. In addition, the Potency result in test [4] is “inactive and 37.9 µM (active)”.
As to `Cc1cc(NCc2ccco2)n2c(nc3ccccc32)c1C#N`, the Potency entry in test [1], in test [2], in test [3], in test [4], in test [5] and in test [6] was “inactive” each time.
Consider `Cc1cc(=O)n(C2CCS(=O)(=O)C2)[nH]1` (centres undefined), for which the Potency entry in test [1], in test [2], in test [3], in test [4] and in test [5] was “inactive” in each case. Further, the Potency in test [6] was 4.47 µM (active).
Consider `O=C1NC(=Nc2ccccc2Cl)S/C1=C\c1cccc([N+](=O)[O-])c1O`, for which the Potency in test [1] was 21.3 µM (active). The Potency result in test [2], in test [3], in test [4], in test [5] and in test [6] was “inactive” in each case.
